Among the data in PubChem BioAssay are z-score and composite z-score values, retold here.

Assay [1] in a line: optical density shifts of acrAB sulA E. coli – strain DRC41, OD650, 48 h, E. coli filamentation inducer project, primary screen (AID 1152).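 Further: E. coli MC1000 strain DRC41 lacking acrAB efflux pump and sulA.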 The conditions noted are these: higher = more signal, called active from +8 up or from −8 down.
Assay [2] in a line: probe aLefty1 binding on compound microarray – biochemical, small-molecule microarray, 635/667 nm fluorescence, primary screen (AID 1153).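 Further: score merges spot fluorescence with signal-to-noise ratio from the scanned slide images.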 The conditions noted are these: higher = more signal.
A short description of assay [3]: plasmodial surface anion channel blockers, osmotic lysis – cell-based, P. falciparum Indochina, OD700, 1 h, primary screen (AID 1154). Particulars: P. falciparum Indochina infected RBC osmotic lysis, higher = more signal, called active from +8 up or from −8 down.
Assay [4] in a line: plasmodial surface anion channel blockers, osmotic lysis – cell-based, P. falciparum Indochina, OD700, 2 h, primary screen (AID 1155).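 Further: lysis reports solute entry through the parasite surface anion channel PSAC.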 The conditions noted are these: P. falciparum Indochina infected erythrocytes, higher = more signal, called active from +8 up or from −8 down.
Assay [5] in a line: changes in parasitized red cell lysis, either direction – P. falciparum Indochina, OD700, 3 h, PSAC antagonist project, primary screen (AID 1156). Particulars: P. falciparum-infected erythrocytes, osmotic lysis, higher = more signal, called active from +8 up or from −8 down.
Assay [6] is described as follows: plasmodial surface anion channel blockers, osmotic lysis – cell-based, P. falciparum Indochina, OD700, 18 h, primary screen (AID 1157). The conditions noted are these: P. falciparum Indochina infected erythrocytes, osmotic lysis OD700, 18 h; higher = more signal, called active from +8 up or from −8 down.
The nature of assay [7]: S6 kinase pathway phospho-S6 level changes – cell-based, A549, cytoblot, luminescence, serum-stimulated, primary screen (AID 1158).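 Further: serum-stimulated A549 lung adenocarcinoma cells; signal is phosphorylated S6 detected by cytoblot immunostaining with HRP secondary.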 Particulars: 5 h, higher = more signal.
Assay [8] concerns the target NADPH oxidase 2 (Homo sapiens) (UniProt P04839). In words: compounds shifting NOX2 Amplex Red fluorescence – cell-based, HEK293-NOX2, PMA-stimulated, NOX inhibitor project, primary screen (AID 1159). Further: test concentration not given here. Particulars: 45 min, higher = more signal, called active from +8 up or from −8 down.
Assay [9] addresses NADPH oxidase 4 (Homo sapiens) (UniProt Q9NPH5). In words: compounds shifting NOX4 Amplex Red fluorescence – cell-based, HEK293-NOX4, tetracycline-induced, NOX inhibitor project, primary screen (AID 1160). Particulars: HEK293-NOX4, Amplex Red H2O2 fluorescence, 45 min; higher = more signal, called active from +8 up or from −8 down.
For assay [10], the target named is NADPH oxidase 5 (Homo sapiens) (UniProt Q96PH1). Description: compounds shifting NOX5 Amplex Red fluorescence – cell-based, HEK293-NOX5, NOX inhibitor project, primary screen (AID 1161). The conditions noted are these: HEK293-NOX5, ionomycin, 45 min, higher = more signal.
Chain of NADPH oxidase 5 (Homo sapiens) (Q96PH1 whole entry, looked up): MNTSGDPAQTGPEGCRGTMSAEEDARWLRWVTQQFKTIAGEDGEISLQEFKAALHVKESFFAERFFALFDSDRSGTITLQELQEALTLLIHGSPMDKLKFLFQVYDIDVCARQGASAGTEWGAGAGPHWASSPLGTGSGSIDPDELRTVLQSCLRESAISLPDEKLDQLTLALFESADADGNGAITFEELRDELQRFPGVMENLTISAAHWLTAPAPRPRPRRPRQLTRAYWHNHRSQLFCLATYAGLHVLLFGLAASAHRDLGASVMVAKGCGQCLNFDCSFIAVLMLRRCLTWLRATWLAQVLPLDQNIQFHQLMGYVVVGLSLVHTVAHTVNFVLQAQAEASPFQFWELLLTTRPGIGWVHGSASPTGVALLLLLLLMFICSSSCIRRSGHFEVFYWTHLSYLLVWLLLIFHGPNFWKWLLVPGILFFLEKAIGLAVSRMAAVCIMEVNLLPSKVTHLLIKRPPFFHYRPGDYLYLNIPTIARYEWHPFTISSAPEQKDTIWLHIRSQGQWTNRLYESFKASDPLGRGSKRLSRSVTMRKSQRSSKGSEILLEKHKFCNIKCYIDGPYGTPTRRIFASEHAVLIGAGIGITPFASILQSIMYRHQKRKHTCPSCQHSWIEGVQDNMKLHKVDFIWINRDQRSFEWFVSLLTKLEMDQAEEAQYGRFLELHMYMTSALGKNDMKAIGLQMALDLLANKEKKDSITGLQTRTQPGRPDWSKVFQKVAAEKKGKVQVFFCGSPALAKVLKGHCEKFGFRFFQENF
Assay [11] in a line: compound effects on lung adenocarcinoma cell viability – A549, calcein-AM fluorescence, 48 h, basal, profiling panel (AID 1162). Further: test concentration not given here. Particulars: higher = more signal.
Assay [12] in a line: compound effects on differentiated 3T3-L1 adipocyte viability – cell-based, 3T3-L1 adipocytes, calcein-AM fluorescence, 48 h, basal, profiling panel (AID 1163). Further: test concentration not given here. The conditions noted are these: 3T3-L1 adipocytes viability, higher = more signal.
The nature of assay [13]: compound effects on hepatocellular carcinoma cell viability – HepG2, calcein-AM fluorescence, 48 h, basal, profiling panel (AID 1164). Further: test concentration not given here. Particulars: higher = more signal.
Assay [14] can be described thus: compound effects on multiple myeloma cell viability – MM1S, calcein-AM fluorescence, 48 h, basal, profiling panel (AID 1165). Further: test concentration not given here. The conditions noted are these: higher = more signal.
Assay [15] can be described thus: calcein-AM signal in unstimulated myeloma cells – cell-based, calcein-AM fluorescence, 48 h, PK04 Diversity Set, profiling panel (AID 1166).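 Further: cells grown under basal conditions without added stimulus; test concentration not given here.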 The conditions noted are these: RPMI8226 myeloma viability, higher = more signal.
A short description of assay [16]: JC-1 mitochondrial signal, unstimulated HepG2 cells – cell-based, JC-1 fluorescence, 24 h, 100 nL compound, profiling panel (AID 1167). Further: test concentration not given here. Particulars: HepG2 mitochondrial potential, higher = more signal.
The nature of assay [17]: JC-1 mitochondrial signal, unstimulated adipocytes – cell-based, JC-1 fluorescence, 3T3-L1 adipocytes, 24 h, 100 nL compound, profiling panel (AID 1168). Further: test concentration not given here. Particulars: JC-1 mitochondrial fluorescence, higher = more signal, called active from +8 up or from −8 down.
Assay [18] can be described thus: JC-1 mitochondrial signal, unstimulated myeloma cells – cell-based, JC-1 fluorescence, RPMI8226, 24 h, 100 nL compound, profiling panel (AID 1169). Further: test concentration not given here. Particulars: JC-1 mitochondrial potential fluorescence, higher = more signal.
Assay [19] in a line: JC-1 mitochondrial signal, unstimulated MM1S myeloma – cell-based, JC-1 fluorescence, 24 h, 100 nL compound, profiling panel (AID 1170). Further: test concentration not given here. The conditions noted are these: MM1S mitochondrial potential, higher = more signal.
The nature of assay [20]: resazurin metabolic signal in A549 cells – cell-based, resazurin fluorescence, 24 h, PK04 Diversity Set, profiling panel (AID 1171). Further: test concentration not given here. Particulars: A549 viability, higher = more signal, called active from +8 up or from −8 down. (The colour change of resazurin is a common sign of viable cells or microbes.)

Calls of active or inactive are those of the source.

Chain of NADPH oxidase 2 (Homo sapiens) (P04839 whole entry, looked up): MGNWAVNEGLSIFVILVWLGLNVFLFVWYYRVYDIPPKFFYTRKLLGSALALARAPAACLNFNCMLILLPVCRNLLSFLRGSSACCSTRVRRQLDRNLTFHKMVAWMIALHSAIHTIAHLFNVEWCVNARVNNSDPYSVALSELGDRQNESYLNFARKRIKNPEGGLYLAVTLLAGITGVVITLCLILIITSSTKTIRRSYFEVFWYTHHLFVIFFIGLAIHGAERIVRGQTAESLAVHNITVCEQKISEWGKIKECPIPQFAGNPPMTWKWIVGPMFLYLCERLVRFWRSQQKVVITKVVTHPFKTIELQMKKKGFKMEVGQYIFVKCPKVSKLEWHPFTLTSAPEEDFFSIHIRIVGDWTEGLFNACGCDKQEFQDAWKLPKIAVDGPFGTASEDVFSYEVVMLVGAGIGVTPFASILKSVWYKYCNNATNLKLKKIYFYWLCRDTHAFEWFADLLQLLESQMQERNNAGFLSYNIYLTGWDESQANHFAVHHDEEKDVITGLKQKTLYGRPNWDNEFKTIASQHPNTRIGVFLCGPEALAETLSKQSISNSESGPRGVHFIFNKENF
Chain of NADPH oxidase 4 (Homo sapiens) (Q9NPH5 whole entry, looked up): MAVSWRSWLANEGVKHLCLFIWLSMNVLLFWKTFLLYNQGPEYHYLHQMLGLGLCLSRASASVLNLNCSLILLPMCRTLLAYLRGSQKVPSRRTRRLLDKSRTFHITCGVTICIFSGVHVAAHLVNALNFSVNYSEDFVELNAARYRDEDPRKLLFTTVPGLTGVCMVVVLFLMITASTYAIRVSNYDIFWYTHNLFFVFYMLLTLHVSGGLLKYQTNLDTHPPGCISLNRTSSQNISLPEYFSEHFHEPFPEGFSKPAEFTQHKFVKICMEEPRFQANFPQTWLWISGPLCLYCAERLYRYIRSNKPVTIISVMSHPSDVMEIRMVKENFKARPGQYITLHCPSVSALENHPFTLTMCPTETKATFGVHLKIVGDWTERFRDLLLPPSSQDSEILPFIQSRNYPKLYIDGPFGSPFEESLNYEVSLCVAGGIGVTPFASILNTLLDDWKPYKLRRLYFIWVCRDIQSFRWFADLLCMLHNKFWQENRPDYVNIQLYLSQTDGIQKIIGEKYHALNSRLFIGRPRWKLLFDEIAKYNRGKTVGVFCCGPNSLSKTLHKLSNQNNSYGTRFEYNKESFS

Consider `CO[C@H]1COC(=O)[C@H](C)NC(=O)[C@@H](C)COC(=O)[C@H]2CCCN2C(=O)CC=C[C@H]1C`, for which the z-score is -0.0911 (inactive) in [1]; 0.551 (inactive) in assay [3]; 0.453 (inactive) in assay [4]; 0.603 (inactive) in assay [5]; 0.293 (inactive) in assay [6]; 0.203 in assay [7]. Also, the z-score in [8] is -0.752 (inactive); in [9], 0.0917 (inactive); in assay [10], 0.363; in assay [11], -0.622; in assay [12], -0.321; in assay [13] it was -0.0694. Moreover, the z-score in [14] is -0.151; in assay [15], 0.353; in assay [16] it was 0.132; in assay [17], -0.658 (inactive); in assay [18] it was -0.0639; in assay [19] it was -1.01. Further, in assay [20], the z-score was -0.463 (inactive). Also, the composite z-score in [2] was -0.194.
Turning to `CCOC(=O)[C@H](CC(C)C)NC(=O)CCC1CC(OC(=O)NCc2cccc3ccccc23)CC2(CCCC(COC(=O)NCCOC)O2)O1` (stereo not given in full), the z-score was 1.24 (inactive) in [1]; -0.137 (inactive) in [3]; 0.184 (inactive) in assay [4]; -0.283 (inactive) in [5]; -0.196 (inactive) in [6]; 0.142 in [7]. Also, the z-score in assay [8] was 1.05 (inactive); in [9], 0.96 (inactive); in [10], -0.464; in [11] it was 2.3; in assay [12], 0.217; in assay [13], 0.442. Moreover, the z-score in assay [14] was -0.441; in [15] it was 0.643; in assay [16] it was 1.01; in assay [17], -0.356 (inactive); in assay [18], -0.198; in assay [19], -0.834. Further, the z-score in assay [20] was 0.781 (inactive). Also, in assay [2], the composite z-score was -0.0559.
As to `O=C1C=C[C@@H](O)[C@@H]2[C@@H]3C(=O)N(c4ccc(F)cc4F)C(=O)[C@@H]3CC[C@@H]12`, the z-score in [1] was 0.262 (inactive); in assay [3] it was 0.337 (inactive); in [4], -1.44 (inactive); in assay [5], -0.562 (inactive); in assay [6] it was -1.9 (inactive); in assay [7], 1.44. The z-score in assay [8] is -0.632 (inactive); in [9] it was 0.267 (inactive); in [10], 0.713; in [11] it was 0.0767; in assay [12], 0.244; in assay [13] it was 1.04. Besides, the z-score in assay [14] was 0.157; in assay [15], -1.1; in [16], 0.991; in assay [17], 0.46 (inactive); in [18], -0.322; in assay [19], 0.921. Further, in assay [20], the z-score is -1.47 (inactive). Moreover, the composite z-score in [2] was -0.0559.
Take `COc1ccc(C#C[C@@H]2C=C[C@H](OC(C)=O)[C@@H](COC(C)=O)O2)cc1`: the z-score in assay [1] is 0.381 (inactive); in assay [3], 1.96 (inactive); in assay [4] it was 0.141 (inactive); in assay [5], -0.544 (inactive); in [6], -0.0979 (inactive); in [7] it was -0.394. The z-score in assay [8] is 1.38 (inactive); in assay [9], 0.59 (inactive); in assay [10], 0.89; in assay [11] it was -0.142; in [12], 0.49; in [13], 0.419. Also, the z-score was -3.54 in assay [14]; -2.65 in assay [15]; -1.52 in assay [16]; -0.197 (inactive) in assay [17]; -0.437 in assay [18]; -2.68 in [19]. Further, the z-score in [20] is -0.0296 (inactive). Further, in assay [2], the composite z-score was -0.193.
For `COc1ccc(O[C@@H]2[C@H](O)CO[C@H]2C=Cc2ccccc2)cc1`, the z-score in assay [1] is -0.164 (inactive); in assay [3] it was 1.65 (inactive); in assay [4], -0.518 (inactive); in assay [5], -0.433 (inactive); in assay [6] it was -0.323 (inactive); in assay [7], 0.243. Also, the z-score in [8] was 0.335 (inactive); in assay [9], -0.426 (inactive); in [10] it was -0.102; in assay [11] it was 0.576; in [12] it was 0.759; in assay [13], 0.898. Besides, the z-score in [14] was -0.418; in assay [15], -0.483; in assay [16], 0.364; in assay [17], 0.0785 (inactive); in assay [18], 0.868; in assay [19], -0.121. The z-score in assay [20] is -1.44 (inactive). Further, the composite z-score in assay [2] is -0.237.
